Screening results deposited in PubChem by National Center for Advancing Translational Sciences (NCATS).
MCF10A rerep: induces DNA re-replication in MCF 10a normal breast cells; MCF 10A DNA re-replication, Hoechst nuclear intensity, 48 h; Potency, µM (top dose mostly 46.1 µM), for inactives: top-dose activity, positive = re-replication, actives largely listed as activators; hit rate 2.9% among 350,000; AID 624296; further: potency means the concentration at half of the fitted maximal effect; % of control where 0% means no effect; nearly all actives have a fitted effect of over 50% in size
SW480 rereplic: induces DNA re-replication in SW480 colon adenocarcinoma cells; Potency, µM (series often up to 46.1 µM), for inactives: at the top dose re-replication activation, usual class: activators; hit rate 1.8% among 340,000; AID 624297; SW480 DNA re-replication, Hoechst DNA content imaging, 48 h; further: potency means the concentration at half of the fitted maximal effect; % of control where 0% means no effect; nearly all actives have a fitted effect of over 55% in size
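250 cells/well; 23 nL cpd via pin tool; 48 hr, 37 C, 5% CO2; Hoechst 40 min; imager read of total nuclear intensity, ex 405/em 500-530 nm.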
S-ASM inh: blocks human secretory acid sphingomyelinase. P17405. placental ASM, HMU-PC fluorogenic substrate, 60 min. Potency, µM (series often up to 57.5 µM), inactives show at the highest dose activity change, negative = inhibition, most hits filed as inhibitors. hit rate 0.006% among 340,000. AID 504937; further: potency means the concentration at half of the fitted maximal effect
Target sequence (P17405 47-631 limits assumed): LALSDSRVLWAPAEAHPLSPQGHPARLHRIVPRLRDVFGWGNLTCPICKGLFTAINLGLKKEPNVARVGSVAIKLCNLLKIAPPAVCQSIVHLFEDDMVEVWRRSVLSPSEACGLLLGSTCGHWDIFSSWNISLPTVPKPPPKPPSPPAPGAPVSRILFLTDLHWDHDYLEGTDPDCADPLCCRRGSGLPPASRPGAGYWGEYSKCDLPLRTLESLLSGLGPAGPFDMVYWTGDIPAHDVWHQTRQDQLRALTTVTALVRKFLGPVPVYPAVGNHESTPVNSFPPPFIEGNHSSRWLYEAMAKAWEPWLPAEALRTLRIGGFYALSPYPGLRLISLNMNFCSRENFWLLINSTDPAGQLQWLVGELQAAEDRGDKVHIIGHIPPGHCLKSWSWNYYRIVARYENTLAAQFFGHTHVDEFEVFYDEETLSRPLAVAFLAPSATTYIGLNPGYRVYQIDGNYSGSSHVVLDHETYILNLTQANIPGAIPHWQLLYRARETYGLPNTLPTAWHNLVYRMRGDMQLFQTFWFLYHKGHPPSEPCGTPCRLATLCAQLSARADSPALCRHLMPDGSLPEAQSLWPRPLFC
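Fluorescence read-out (Ex 386 nm, Em 447 nm) after stopping the reaction at pH 10. Enzyme: ASM from human placenta; substrate HMU-PC0, 9 uM final; 60 min, 37 °C. Compound preincubation 10 min, ambient temperature.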
KB-3-1 tox: KB-3-1 parental cell cytotoxicity | Potency, µM (doses to about 46.1 µM), actives largely listed as cytotoxic | hit rate 1.4% among 400,000 | AID 1347075 | KB-3-1 viability, CellTiter-Glo ATP luminescence, 72 h; further: potency means the concentration at half of the fitted maximal effect; on the % scale 0 is the no-effect control and ±100 the full control effect; nearly all actives have a fitted effect of over 60% in size
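Cells are dispensed, compounds pinned in, plates held at 37 °C for 72 h, then CellTiter-Glo is added and luminescence read after 10 minutes. Cell line: parental KB-3-1 in phenol-red-free DMEM, 10% FBS.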
KB-V1 MDR tox: kills drug-selected multidrug resistant KB-V1 cells; KB-V1 MDR cells viability, CellTiter-Glo, 72 h; Potency, µM (doses to about 46.1 µM), most hits filed as cytotoxic; hit rate 3.4% among 400,000; further: potency means the concentration at half of the fitted maximal effect; on the % scale 0 is the no-effect control and ±100 the full control effect; nearly all actives have a fitted effect of over 60% in size
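qHTS viability screen in drug-selected KB-V1 MDR cells: 72 h compound treatment at 37 degrees C, ATP luminescence end point.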
Giardia kill: kills Giardia lamblia; Giardia lamblia trophozoite viability; activity change, % at 7.66 µM, hits read low; hit rate 0.15% among 340,000; AID 540267; in the data active means activity change below about -80%; inconclusive means between about -30% and that limit;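 further: parasites exposed to compound for two days anaerobically before the ATP read; on the % scale 0 is the no-effect control and ±100 the full control effect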
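Giardia lamblia trophozoites (100 cells/well) were incubated with compounds for 48 h at 37 deg C under anaerobic conditions. Viability was read as ATP content by one-step luminescence after 15-30 min at room temperature.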
An asterisk follows results filed as active; i = inactive; ? = inconclusive; · = no result given; ! = not confirmed by another sample. A selection: hits, their analogues and other compounds. The true share with any hit is near 6.9%. Unless noted, the call rests on the fitted dose curve; in most records, active means well fitted curve in the direction sought with a large enough effect; inconclusive means small, poorly fitted or top-dose-only effect, or another doubt; inactive means no such curve, though single readings can be large; an effect the other way counts as inactive or inconclusive.

SMILES	MCF10A rerep	SW480 rereplic	S-ASM inh	KB-3-1 tox	KB-V1 MDR tox	Giardia kill
Cc1onc(-c2ccccc2Cl)c1C(=O)N1CCN(c2cccc(Cl)c2)CC1	?	7.3µM*	-12%	2.3µM*	1.3µM*	18
COc1cccc(S(=O)(=O)NCC(=O)Nc2ccc(C(C)(C)C)cc2)c1	1%	-5%	-2%	i	16µM*	14
COC(=O)c1ccccc1NC(=O)N1CCN(S(=O)(=O)c2ccc(Cl)cc2)CC1	?	9.2µM*	0%	i	?	20
OC(Cc1ccc2ccccc2n1)c1ccccc1 (centres undefined)	·	·	·	?	i	·
CCCN1CN(c2ccccc2)C(=S)N(c2ccccc2)C1	0%	3.7µM*	7%	i	i	-19
Fc1ccc(C[n+]2csc3ccccc32)cc1	?	8%	0%	i	i	-12
NC(N)=N/N=C/c1ccc(OCc2ccccc2)c(OCc2ccccc2)c1	12µM*	21%	?	?	i	-4
N#Cc1cnn(-c2ccc([N+](=O)[O-])cc2[N+](=O)[O-])c1N	·	·	·	18µM*	?	·
O=S(=O)(Cc1ccccc1)N1CCC(c2nc(-c3cccs3)no2)CC1	2%	-9%	-11%	i	21µM*	5
CN(C)c1ccc(/C=C/c2ccnc3ccc([N+](=O)[O-])cc23)cc1	·	·	·	i	i	·
O=C(Nc1ccccc1)c1ccccc1NS(=O)(=O)c1ccc(Cl)s1	10%	1%	-5%	5.2µM*	4.1µM*	5
CC(=O)C12OC1CC1C3CCC4=CC(=O)CCC4(C)C3CCC12C (centres undefined)	0%	-4%	1%	i	i	13
CCCCC(=O)Nc1ncc([N+](=O)[O-])s1	?	-4%	-1%	i	i	-90*
C=CCn1c(N)c(C(=O)NCC2CCCO2)c2nc3ccccc3nc21 (centres undefined)	-7%	9.2µM*	i	i	?	-9
CNC1C(O)C(OC2C(N)CC(N)C(OC3OC(CN)=CCC3N)C2O)OCC1(C)O (centres undefined)	-3%	1%	·	·	·	·
CCOC(=O)CSc1nc(-c2ccc3c(c2)OCO3)ccc1C#N	16µM*	2%	276%	i	?	-3
Cc1cc(N2CCN(C(=O)c3ccco3)CC2)c2ccccc2n1	1%	27%	-3%	?	i	-13
O=C(CC1(O)C(=O)N(Cc2cccc3ccccc23)c2ccccc21)c1cccnc1 (centres undefined)	?	?	-8%	21µM*	21µM*	-17
CN(C)c1ccc(/C=N/NC(=O)c2cc(-c3ccc4c(c3)OCO4)n[nH]2)cc1	5.8µM*	?	151%	?	?	-9
Cc1cc(C)cc(NC(=S)Nc2cccc3cnccc23)c1	?	0%	4%	i	i	-17
CCC(=O)N1CCc2cc(Br)cc(S(=O)(=O)CCC(=O)NCc3ccc(F)cc3)c21	·	·	·	i	i	·
COc1ccc(CCn2c(=N)c(S(=O)(=O)c3ccccc3)cc3c(=O)n4ccccc4nc32)cc1	3.7µM*	6%	16%	i	i	16
Cc1cc(C)c2nc3sc(C(=O)N4CCOCC4)c(N)c3cc2c1	?	?	-27%	0.26µM*	?	-13
CCSc1nc2ccccc2n1C(=O)/C=C/c1ccc(OC)c(OC)c1	4.1µM*	5.8µM*	-16%	?	?	20
Clc1ccc(/C=C/c2nc3ccccc3[nH]2)c(Cl)c1	16µM*	?	i	i	?	?
SMILES	MCF10A rerep	SW480 rereplic	S-ASM inh	KB-3-1 tox	KB-V1 MDR tox	Giardia kill
CCCCCCCCNC(=O)c1cnsn1	-1%	0.52µM*	2%	i	i	3
C=CCNc1nc(N2CCCCC2)c(C#N)c2c1CN(Cc1ccccc1)CC2	16µM*	?	23%	?	i	2
CCCCn1cc(S(=O)(=O)c2ccc(OC)cc2)c(=O)c2cc(CC)ccc21	·	·	·	i	i	·
CCOC(=O)c1cccc(NC(=O)[C@H](CSCc2ccccc2)N2Cc3ccccc3C2=O)c1	·	·	·	i	?	·
Clc1ccc(-n2ncc3c(NCC4CCCO4)ncnc32)cc1 (centres undefined)	?	18µM*	-4%	23µM*	12µM*	-18
CC(=O)c1ccc(NC(=O)c2nc(-c3ccccc3)n(-c3ccc(C)cc3)n2)cc1	·	·	·	i	i	·
COc1cccc(CNC(=O)CCn2c(=O)c3cccn3c3cccnc32)c1	0%	?	4%	i	18µM*!	5
CN(C)c1ccc(/C=C2\C=Cc3cc([N+](=O)[O-])ccc32)cc1	·	·	·	?	i	·
S=C1Cc2ccccc2C(c2ccc(Cl)cc2)N1 (centres undefined)	16µM*	?	5%	i	i	6
C=C1C(=O)O[C@H]2C[C@H]1[C@@H](OC(C)=O)C/C(C)=C/CC/C(C)=C\CC[C@]2(C)O	?	23µM*	1%	i	i	6
Cc1cccc(N2CCN(C(=O)CCCSc3nc4ccccc4[nH]3)CC2)c1C	-6%	4%	-9%	i	5.8µM*	-5
C=CCOc1ccccc1C(=O)/C=C1/C(=O)Nc2ccccc21	3.7µM*	?	-11%	?	i	-27
CC(=O)N(C(C)=O)c1nc(-c2ccccc2)cn1/N=C/c1ccccc1	12µM*	-3%	-2%	?	?	7
CCOc1ccc(C(=O)N2CCN(Cc3cc(=O)n4nc(-c5ccccc5Cl)sc4n3)CC2)cc1	·	·	·	i	i	·
COc1cc(/C=N/Nc2ccc(C(F)(F)F)cn2)cc(OC)c1O	23%	12µM*	-5%	?	i	11
COc1ccc(NC(=O)C(NC(=O)Cc2cccs2)c2ccccc2)cc1 (centres undefined)	14%	-1%	2%	i	12µM*	11
CC(=O)Nc1ccc(S(=O)(=O)N(C)CC(=O)Nc2cccc(S(=O)(=O)N3CCCC3)c2)cc1	-6%	9%	0%	i	i	-6
COc1ccc(NS(=O)(=O)c2ccc(C)c(C(=O)OC(C)C(=O)N3CCOCC3)c2)cc1 (centres undefined)	-3%	70%	-2%	i	i	8
Cn1cccc1Cc1nnc(SCC(=O)NCCc2ccccc2)n1C	-1%	-7%	1%	i	i	-4
Cc1cc(C)cc(Oc2coc3cc(OCC(=O)NC4CCCCC4)ccc3c2=O)c1	·	·	·	i	i	·
